Active and inactive are the calls of the source. Unless noted, how the calls were made is not given here.

Test [1] in a line: resazurin metabolic signal in HepG2 cells – cell-based, resazurin fluorescence, 24 h, PK04 Diversity Set, profiling panel (AID 1172). Further: test concentration not given here. Conditions: HepG2 viability, higher = more signal.
A short description of test [2]: budding yeast growth changes without added modifier – OD600, strain BY4716, 24 h, basal condition, primary screen (AID 1173). To be noted: S. cerevisiae BY4716 growth, OD600, 24 h; higher = more signal, called active from +8 up or from −8 down.
The nature of test [3]: viability profiling in MM1S myeloma cells – cell-based, resazurin fluorescence, basal, 24 h, PK04 Diversity Set, profiling panel (AID 1174).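 Further: MM1S multiple myeloma cell line; test concentration not given here.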 Conditions: higher = more signal, called active from +8 up or from −8 down.
The target in test [4] is Dihydroorotate dehydrogenase (quinone), mitochondrial (Plasmodium falciparum (isolate 3D7)) (UniProt Q08210). Nature of the test: inhibition of P. falciparum DHODH – biochemical, C-terminal His tag, absorbance 600 nm, primary screen (AID 1175).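 Further: recombinant parasite enzyme with a five histidine tag at its C terminus; test concentration not given here.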 To be noted: PfDHODH enzyme, DCIP absorbance 600 nm; higher = more signal, called active from +8 up or from −8 down.
Chain of Dihydroorotate dehydrogenase (quinone), mitochondrial (Plasmodium falciparum (isolate 3D7)) (Q08210 whole entry, looked up): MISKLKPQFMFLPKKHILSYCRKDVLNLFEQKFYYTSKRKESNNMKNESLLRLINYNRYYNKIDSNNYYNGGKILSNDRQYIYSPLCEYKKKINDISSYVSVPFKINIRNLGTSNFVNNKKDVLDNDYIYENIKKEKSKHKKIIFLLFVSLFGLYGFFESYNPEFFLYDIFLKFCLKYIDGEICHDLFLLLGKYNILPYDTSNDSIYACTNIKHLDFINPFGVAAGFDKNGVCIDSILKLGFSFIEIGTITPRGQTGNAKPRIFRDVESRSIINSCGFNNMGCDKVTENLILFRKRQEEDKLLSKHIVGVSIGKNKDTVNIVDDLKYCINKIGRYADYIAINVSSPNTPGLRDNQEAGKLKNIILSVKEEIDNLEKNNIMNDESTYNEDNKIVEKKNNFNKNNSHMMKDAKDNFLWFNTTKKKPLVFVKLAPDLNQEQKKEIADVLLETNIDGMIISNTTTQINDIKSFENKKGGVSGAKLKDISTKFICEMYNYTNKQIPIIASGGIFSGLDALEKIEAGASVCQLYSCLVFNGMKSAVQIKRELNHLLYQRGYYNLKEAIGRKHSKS
The nature of test [5]: inhibition of PAO1 biofilm formation – strain PAO1, LB-PBS medium, absorbance 600 nm, primary screen (AID 1176). Further: test concentration not given here. Conditions: P. aeruginosa PAO1 growth/biofilm, A600, 12 h; higher = more signal.
The nature of test [6]: growth modulation of vineyard yeast isolate – strain RM11-1a, OD600, basal, 24 h, primary screen (AID 1177).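 Further: cultures grown under basal conditions with no added stressor; test concentration not given here.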 Conditions: S. cerevisiae RM11-1a growth, OD600, 24 h; higher = more signal, called active from +8 up or from −8 down.
Test [7] is described as follows: growth of efflux-deficient E. coli DRC39 – strain DRC39, OD650, 24 h, E. coli filamentation inducers, primary screen (AID 1178).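 Further: growth measured as culture turbidity by optical density at 650 nm; test concentration not given here.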 To be noted: E. coli DRC39 acrAB, higher = more signal, called active from +8 up or from −8 down.
A short description of test [8]: growth of efflux-deficient E. coli DRC39 – strain DRC39, OD650, 48 h, E. coli filamentation inducers, primary screen (AID 1179).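 Further: screen aims at cell division blockers that make cells filament.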 To be noted: E. coli DRC39 delta-acrAB growth, higher = more signal, called active from +8 up or from −8 down.
Test [9] is described as follows: viability profiling in RPMI8226 myeloma cells – cell-based, resazurin fluorescence, basal, 24 h, PK04 Diversity Set, profiling panel (AID 1180).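 Further: RPMI8826 multiple myeloma cell line at 5000 cells per well; test concentration not given here.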 To be noted: higher = more signal. For orientation: Alamar Blue is a resazurin reagent that responds to reducing activity.
Test [10] has as its target E3 ubiquitin-protein ligase XIAP (Homo sapiens) (UniProt P98170). Nature of the test: small molecules binding XIAP protein – biophysical, small-molecule microarray, fluorescence 635 nm, primary screen (AID 1181).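 Further: score merges 667 nm emission and signal to noise over triplicate slides.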 To be noted: higher = more signal.

Chain of E3 ubiquitin-protein ligase XIAP (Homo sapiens) (P98170 whole entry, looked up): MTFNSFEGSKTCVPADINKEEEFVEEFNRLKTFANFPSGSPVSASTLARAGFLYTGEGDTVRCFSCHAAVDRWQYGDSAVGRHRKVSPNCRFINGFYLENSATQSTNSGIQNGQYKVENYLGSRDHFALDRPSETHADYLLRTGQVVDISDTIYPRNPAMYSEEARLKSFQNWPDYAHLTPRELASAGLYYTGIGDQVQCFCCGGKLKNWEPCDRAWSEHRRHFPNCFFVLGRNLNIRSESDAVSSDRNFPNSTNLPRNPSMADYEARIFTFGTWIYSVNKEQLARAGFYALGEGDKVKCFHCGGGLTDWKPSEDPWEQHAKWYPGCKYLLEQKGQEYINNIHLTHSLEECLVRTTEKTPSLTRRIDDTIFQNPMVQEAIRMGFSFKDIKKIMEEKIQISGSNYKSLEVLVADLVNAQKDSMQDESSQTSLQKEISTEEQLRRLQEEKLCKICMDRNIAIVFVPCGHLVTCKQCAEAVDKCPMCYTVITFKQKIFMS

For `Cc1ccc(S[C@]2(C(=O)NCCN3CCOCC3)CC(=O)N(Cc3ccccc3Cl)[C@@H]2c2ccc(CO)cc2)cc1`, the z-score is 0.286 in [1]; -0.709 (inactive) in test [2]; 1.04 (inactive) in [3]; 0.621 (inactive) in test [5]; 0.381 (inactive) in [6]; 0.381 (inactive) in [7]. The z-score in [8] is 0.237 (inactive); in test [9], 0.958. Also, the composite z-score in [4] is -0.245 (inactive); in test [10], 0.0428.

Turning to `COCCOC(=O)N1C(=O)[C@@]2(c3cc(C#CCNC(N)=O)ccc31)[C@H](C(=O)NC[C@H](O)c1ccccc1)[C@H]1C(=O)O[C@H](c3ccccc3)[C@H](c3ccccc3)N1[C@@H]2c1ccccc1OCCO`, the z-score in test [1] is -0.577; in [2], 1.39 (inactive); in [3], 0.796 (inactive); in [5], 2.62 (inactive); in test [6] it was 1.97 (inactive); in test [7] it was 1.01 (inactive). Besides, the values for the z-score in test [8] and in [9] were 1.1 (inactive) and 0.952, respectively. Moreover, the results for the composite z-score in test [4] and in [10] were 0.272 (inactive) and 0.108, respectively.

As for `CC(C)OC(=O)C=C1C[C@@H](c2ccccc2C(F)(F)F)O[C@@H](c2ccccc2C(F)(F)F)O1`, the z-score is -0.111 in [1]; 0.0349 (inactive) in [2]; 0.493 (inactive) in test [3]; -0.212 (inactive) in test [5]; 0.123 (inactive) in test [6]; -1.23 (inactive) in [7]. Further, the figures for the z-score in test [8] and in test [9] were 0.217 (inactive) and -0.818, respectively. Moreover, the composite z-score was -1.12 (inactive) in [4] and 0.193 in [10].

In the case of `O=C1O[C@@H](c2ccccc2)[C@@H](c2ccccc2)N2[C@@H](c3ccc(OCCO)cc3)[C@]3(C(=O)Nc4ccccc43)[C@@H](C(=O)NC[C@H](O)c3ccccc3)[C@H]12`, the z-score in test [1] is 0.665; in [2], 1.33 (inactive); in test [3], 0.251 (inactive); in [5], 2.44 (inactive); in test [6], 1.84 (inactive); in test [7] it was 0.0225 (inactive). Besides, the results for the z-score in [8] and in [9] were -0.348 (inactive) and -0.0509, respectively. The composite z-score is -0.854 (inactive) in [4] and -0.117 in [10].

Turning to `CC(C)C(=C=CC[C@@H](O)c1ccccc1OCCO)CCO`, the z-score was 0.61 in [1]; -13 (active) in test [2]; 0.11 (inactive) in [3]; -0.0828 (inactive) in test [5]; 0.413 (inactive) in test [6]; 0.272 (inactive) in test [7]. The z-score in test [8] was 0.123 (inactive); in [9] it was 1.28. Also, the composite z-score in test [4] is -5.28 (inactive); in [10], -0.318.

As for `O=C1[C@H]2C=C(Br)[C@H](C[C@@H]2OCCCCO)[C@@]12CO2`, the z-score is -0.312 in test [1]; -0.172 (inactive) in test [2]; -0.718 (inactive) in test [3]; 0.13 (inactive) in test [5]; 0.614 (inactive) in test [6]; -0.649 (inactive) in [7]. The z-score in test [8] was -0.808 (inactive); in test [9], -0.133. The results for the composite z-score in test [4] and in test [10] were 0.228 (inactive) and -0.0749, respectively.

With `C=C(COC)/C(=C/C[C@H](OC(=O)c1ccncc1)c1ccc(OCCO)cc1)c1cnc2ccccc2c1`, the z-score in test [1] was 0.444; in test [2], -0.309 (inactive); in test [3], -0.389 (inactive); in [5], 0.424 (inactive); in test [6] it was -0.401 (inactive); in [7], -0.802 (inactive). The z-score was -0.679 (inactive) in [8] and -0.342 in test [9]. The composite z-score in test [4] was -3.5 (inactive); in [10] it was -0.174.

`CCOC(=O)C1=CCC(c2ccc(C)cc2)N(S(=O)(=O)c2ccc(C)cc2)C1` (stereo not given): the z-score was 0.28 in test [1]; 1.94 (inactive) in test [2]; -0.714 (inactive) in test [3]; 0.173 (inactive) in test [5]; 1.03 (inactive) in test [6]; -0.764 (inactive) in [7]. The z-score in [8] is -0.56 (inactive); in test [9], -1.63. Moreover, the composite z-score was -0.526 (inactive) in test [4] and 0.128 in test [10].

With `COC(=O)c1c(CC[C@@H](CO)NC(=O)N2CCC[C@H]2Cn2cc(-c3ccccn3)nn2)oc(C(C)=O)c1C(=O)OC`, the z-score was 0.422 in [1]; -0.835 (inactive) in test [2]; 0.608 (inactive) in [3]; -0.252 (inactive) in test [5]; -1.19 (inactive) in [6]; 1.28 (inactive) in test [7]. In addition, the results for the z-score in test [8] and in test [9] were 0.835 (inactive) and 0.426, respectively. Also, the composite z-score is -0.492 (inactive) in [4] and -0.0351 in test [10].

Regarding `C=CCC(OC(C)=O)[C@@H]1[C@@H](N(Cc2cccc3ccccc23)C(=O)c2ccc(-c3ccccc3)cc2)c2cc(OCCCO)ccc2N1C(=O)Cc1ccc(OC)cc1` (stereo not given in full), the z-score was 1.07 in test [1]; -0.912 (inactive) in test [2]; 1.6 (inactive) in [3]; -0.513 (inactive) in [5]; -1.2 (inactive) in [6]; 0.738 (inactive) in test [7]. In addition, the z-score was 0.718 (inactive) in test [8] and 1.45 in test [9]. Also, the composite z-score is -0.606 (inactive) in test [4] and -0.0076 in test [10].

Take `O=C1OCCC/C=C\[C@H]2OC34C=CCN(Cn5nnc6ccccc65)C(=O)[C@H]3N(CCO)C(=O)[C@@H]4C12` (stereo not given in full): the z-score in [1] is -0.345; in [2] it was -0.0322 (inactive); in [3], 0.158 (inactive); in test [5] it was 0.469 (inactive); in test [6] it was 0.821 (inactive); in [7], 0.254 (inactive). Further, the z-score is -0.146 (inactive) in test [8] and 0.0966 in test [9]. The composite z-score in test [4] was 1.16 (inactive); in [10], 0.213.

For `CCCCc1cn(C[C@H](Cc2ccccc2)NC(=O)N[C@H](CO)CCc2oc(C(C)=O)c(C(=O)OC)c2C(=O)OC)nn1`, the z-score in [1] was -0.013; in test [2], -2.38 (inactive); in test [3], 0.465 (inactive); in test [5], -0.44 (inactive); in test [6], -0.728 (inactive); in test [7], 0.916 (inactive). Further, the z-score in test [8] was 0.646 (inactive); in test [9], -0.185. Further, the composite z-score in test [4] was -2.83 (inactive); in [10] it was 0.276.
